The record followed here is PubChem BioAssay (NCATS).

Values joined by “and” are separate entries in the source; they are usually repeats but may differ in a detail not shown here. Identical values can stand only once. Values without a mark were called inactive. Results filed as inconclusive are left out. Active and inactive are the calls of the source. Unless noted, the call rests on the fitted dose curve; in most records, active means well fitted curve in the direction sought with a large enough effect; inconclusive means small, poorly fitted or top-dose-only effect, or another doubt; inactive means no such curve, though single readings can be large; an effect the other way counts as inactive or inconclusive.

One experiment concerns PA-1. The experiment is described as follows: Primary qHTS to identify gynecologic anti-cancer compounds using libraries of approved drugs and bioactive compounds (AID 1345084). Further: nearly all actives have a fitted effect of over 55% in size. Further: potency means the concentration at half of the fitted maximal effect. To be noted: Gynecologic cancer cell panel viability, ATPlite luminescence, 48 h; series mostly up to 57.5 µM. In short, it runs like this: (§1)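 Luminescence from the ATPlite ATP-monitoring reagent indicates viable cell number; lower signal means cytotoxicity. Cells received compound 16 h after seeding and were exposed for 48 h across five concentrations.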
On the technique in general: Quantitative high-throughput screening tests each substance at several concentrations.

Another experiment concerns Tov-21-G. Described as above. The conditions noted are these: Gynecologic cancer cell panel viability, ATPlite luminescence, 48 h; series mostly up to 57.5 µM. In short, it runs like this:
as §1
On the technique in general: In ATP-based viability assays light output follows the ATP content of the culture.

A short description of experiment [1]: Drug repurposing screens with cells derived from glioblastoma tumor samples (AID 1345199). Further: nearly all actives have a fitted effect of over 40% in size. Further: potency means the concentration at half of the fitted maximal effect. On activity, negative = cell killing: on the % scale 0 is the no-effect control and ±100 the full control effect. The conditions noted are these: GBM patient neurospheres viability, ATP luminescence, 48 h. The procedure, abridged:
(§2)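 Four patient lines of CD133+ GBM neurospheres were screened at several concentrations; hits were retested in those lines plus three slower-growing GBM lines, using 48-hour treatment and ATP-based viability.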

A short description of experiment [2]: qHTS assay to identify inhibitors of the type 1 interferon - major histocompatibility complex class I in skeletal muscle: Counter screen cell viability and HiBit confirmation (AID 1347412). Further: potency means the concentration at half of the fitted maximal effect. On activity change, negative = inhibition: on the % scale 0 is the no-effect control and ±100 the full control effect. On all read-outs here: nearly all actives have a fitted effect of over 60% in size. To be noted: iHSKM muscle cells + IFN-b, HiBiT or CellTiter-Glo, 24 h; for activity change, negative = inhibition: at 45.9 µM (top of the series). The procedure, abridged:
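Duplicate plates, pinned identically: one read for HiBiT-tagged endogenous HLA-B luminescence, the other for ATP-content viability via CellTiter Glo. Cells were genome-engineered human myoblasts given 4 ng/ml IFN-b; compounds 12-pt, 1:3 from 46 uM final; 24 hr exposure.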

A further experiment deals with Hek293T. The experiment is described as follows: Primary qHTS to identify gynecologic anti-cancer compounds using libraries of approved drugs and bioactive compounds (AID 1345084). Further: nearly all actives have a fitted effect of over 55% in size. Further: potency means the concentration at half of the fitted maximal effect. The conditions noted are these: Gynecologic cancer cell panel viability, ATPlite luminescence, 48 h, control line for the selectivity index; series mostly up to 57.5 µM. The procedure, abridged: as §1

The subject of a further experiment is OV90. Described as above. To be noted: Gynecologic cancer cell panel viability, ATPlite luminescence, 48 h; series mostly up to 57.5 µM. The procedure, abridged: as §1
A further experiment has as its system Tov112D. The experiment is described as above. To be noted: Gynecologic cancer cell panel viability, ATPlite luminescence, 48 h; series mostly up to 57.5 µM. In short, it runs like this:
as §1

The target of experiment [3] is Nuclear receptor subfamily 1 group I member 2 (Rattus norvegicus) (UniProt Q9R1A7). The experiment is described as follows: qHTS assay for small molecule activators of the rat pregnane X receptor (rPXR) signaling pathway (AID 651751; call rule not given here; further: 0% is about no effect). The conditions noted are these: rPXR reporter cells, luciferase (One-Glo), 24 h.
Sequence of Nuclear receptor subfamily 1 group I member 2 (Rattus norvegicus) (Q9R1A7 whole entry, looked up): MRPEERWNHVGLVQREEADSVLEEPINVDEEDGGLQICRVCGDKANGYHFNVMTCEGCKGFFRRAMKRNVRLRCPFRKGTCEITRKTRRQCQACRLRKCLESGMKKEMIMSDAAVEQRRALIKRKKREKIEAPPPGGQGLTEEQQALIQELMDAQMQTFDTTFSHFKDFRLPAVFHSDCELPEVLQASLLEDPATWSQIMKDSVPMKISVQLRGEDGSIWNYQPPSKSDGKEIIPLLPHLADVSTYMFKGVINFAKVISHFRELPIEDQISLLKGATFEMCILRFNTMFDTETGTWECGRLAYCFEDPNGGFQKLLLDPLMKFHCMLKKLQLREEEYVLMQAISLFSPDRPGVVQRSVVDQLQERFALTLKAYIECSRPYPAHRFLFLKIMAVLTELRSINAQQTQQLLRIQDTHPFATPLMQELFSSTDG
The nature of experiment [4]: qHTS assay for small molecule activators of the human pregnane X receptor (PXR) signaling pathway (AID 720659; call rule not given here; further: 0% is about no effect).
The subject of the next experiment is SKOV3. The experiment is described as follows: Primary qHTS to identify gynecologic anti-cancer compounds using libraries of approved drugs and bioactive compounds (AID 1345084). Further: nearly all actives have a fitted effect of over 55% in size. Further: potency means the concentration at half of the fitted maximal effect. The conditions noted are these: Gynecologic cancer cell panel viability, ATPlite luminescence, 48 h; series mostly up to 57.5 µM. In short, it runs like this:
as §1

Another experiment concerns JEG-3. The experiment is described as above. The conditions noted are these: Gynecologic cancer cell panel viability, ATPlite luminescence, 48 h; series mostly up to 57.5 µM. The procedure, abridged:
as §1

A further experiment deals with astro. The experiment is described as follows: Drug repurposing screens with cells derived from glioblastoma tumor samples (AID 1345199). Further: nearly all actives have a fitted effect of over 40% in size. Further: potency means the concentration at half of the fitted maximal effect. On activity, negative = cell killing: on the % scale 0 is the no-effect control and ±100 the full control effect. The conditions noted are these: viability, ATP luminescence, 48 h; series mostly up to 45.9 µM. In short, it runs like this: as §2
The mark [5] stands for this setting: at 46.1 µM (top of the series), tumour line C.
The mark [6] stands for this setting: at 20 µM (top of the series), tumour line C.
[7] abbreviates: at 21.2 µM (top of the series), tumour line B.
The mark [8] stands for this setting: at 21.2 µM (top of the series), tumour line D.
Setting [9] is: at 45.9 µM (top of the series), tumour line B.
[10] abbreviates: at 45.9 µM (top of the series), tumour line D.

Take `Oc1c(Cl)cc(Cl)c2cccnc12`: the Potency is 12.6 µM (active) with PA-1, 28.2 µM (active) in the experiment on Tov-21-G, 15.8 µM (active) in experiment [1] (tumour line A) and 8.91 µM (active) in [1] (tumour line B). In experiment [1] (setting [5]), the activity, negative = cell killing was -48.9%. The activity change, negative = inhibition was -16.5% in [2] (HiBiT) and -8.17% in experiment [2] (Viability).

On to `CCCCCCNC(=O)n1cc(F)c(=O)[nH]c1=O`, for which the Potency result in the experiment with Hek293T, in the experiment on OV90 and with Tov112D was “inactive” in each case. Also, the activity, negative = cell killing in [1] (setting [5]) is -20.6%.

For `N[C@@H](Cc1ccc(O)c(O)c1)C(=O)O`, the activity, negative = cell killing in [1] (setting [5]) was 28.9%. Further, in experiment [1] (tumour line A), the Potency was 12.6 µM (active). For the same molecule, the max response in experiment [3] is -10%. The molecule was classed as inactive in experiment [4].

For the molecule `CCCCOc1ccc(CC(=O)NO)cc1`, the Potency entry with Hek293T and in the experiment with OV90 was “inactive” in each case. In addition, the activity, negative = cell killing was 38.6% in [1] (setting [6]), -16.2% in experiment [1] (setting [7]) and -14.5% in [1] (setting [8]). In addition, the Potency in experiment [1] (tumour line A) was 11.2 µM (active).

`COc1cc(NCc2ccc3nc(N)nc(N)c3c2C)cc(OC)c1OC`: the values for the Potency in the experiment on Hek293T, in the experiment with PA-1 and in the experiment on Tov112D were 0.1 µM (active), 0.178 µM (active) and 0.1 µM (active), respectively. In the experiment on SKOV3, the Potency result is “inactive”. The activity change, negative = inhibition in [2] (HiBiT) is -7.08%; in experiment [2] (Viability), -0.467%.

Regarding `CN(C)c1ccc(C(=C2C=CC(=[N+](C)C)C=C2)c2ccc(N(C)C)cc2)cc1`, the Potency with JEG-3 is 14.1 µM (active); with PA-1, 0.447 µM (active); with SKOV3 it was 0.316 µM (active); in the experiment with Tov-21-G, 1.78 µM (active); in the experiment with Tov112D, 2 µM (active); in [2] (HiBiT) it was 9.91 µM (active). In addition, the Potency in experiment [2] (Viability) is 9.91 µM (active). Besides, the result in experiment [4] was inactive.

With `COC(=O)Nc1nc2ccc(Sc3ccccc3)cc2[nH]1`, the Potency in the experiment on OV90 was 10 µM (active); in the experiment on PA-1, 1.41 µM (active); with Tov-21-G, 2.82 µM (active); in the experiment with Tov112D, 1.41 µM (active); in experiment [1] (tumour line A) it was 0.224 µM (active); in the experiment on astro, 0.631 µM (active). In addition, the activity, negative = cell killing in experiment [1] (setting [6]) is -28.6%.

`Cc1cccc(N(C)C(=S)Oc2ccc3ccccc3c2)c1`: the Potency entry with Hek293T, in the experiment with OV90, in the experiment with PA-1, with SKOV3, in the experiment on Tov-21-G and with Tov112D was “inactive” each time. Further, the Potency entry in the experiment with astro was “inactive”. The activity, negative = cell killing is -6.63% in experiment [1] (setting [6]), -15.9% in experiment [1] (setting [7]) and -7.02% in [1] (setting [8]).

Turning to `Nc1nc(N)c2nc(CNc3ccc(C(=O)NC(CCC(=O)O)C(=O)O)cc3)cnc2n1` (configuration not stated), in [3], the max response is -7.99%. The call in experiment [4] was inactive.

Take `CNCC[C@H](Oc1cccc2ccccc12)c1cccs1`: the Potency result in the experiment with JEG-3, in the experiment on PA-1, in the experiment with Tov-21-G and in the experiment with Tov112D was “inactive” each time. The Potency in the experiment with OV90 is 28.2 µM (active); in the experiment with SKOV3 it was 20 µM (active); in experiment [1] (tumour line A) it was 3.55 µM (active); in experiment [1] (tumour line B), 28.2 µM (active); in experiment [1] (tumour line D), 17.8 µM (active); in the experiment with astro, 28.2 µM (active). For the same molecule, in [1] (setting [5]), the activity, negative = cell killing was -0.487%.

For `C1CCC(C(CC2CCCCN2)C2CCCCC2)CC1` (configuration not stated), the Potency was 25.1 µM (active) in the experiment with OV90, 7.94 µM (active) in the experiment on SKOV3, 31.6 µM (active) in the experiment with Tov-21-G and 15.8 µM (active) in the experiment with astro.

In the case of `Nc1nc(=S)c2[nH]cnc2[nH]1`, the Potency in the experiment with JEG-3 was 3.16 µM (active); with OV90 it was 8.91 µM (active); in the experiment on PA-1 it was 3.55 µM (active); with Tov-21-G, 3.55 µM (active); with Tov112D, 1.41 µM (active). Also, the Potency result with astro is “inactive”.

In the case of `NC1(c2ccc(-c3nc4ccn5c(=O)[nH]nc5c4cc3-c3ccccc3)cc2)CCC1`, the Potency with Hek293T is 3.55 µM (active); with OV90, 2 µM (active); in the experiment with PA-1, 22.4 µM (active); with SKOV3 it was 11.2 µM (active). The Potency result with Tov112D is “inactive”.

Take `CC(C)NCC(O)c1ccc(NS(C)(=O)=O)cc1` (configuration not stated): the activity, negative = cell killing in experiment [1] (setting [9]) is -3.14% and -4.61%; in experiment [1] (setting [10]), -13.7% and -17.7%; in experiment [1] (at 46 µM (top of the series), tumour line A), -32.2%; in experiment [1] (setting [5]), -4.94% and -17%. The Potency result with astro was “inactive”.

As for `CCN(CC)CCn1c(=O)c(Cc2ccc(OC)cc2)nc2ccccc21`, the activity, negative = cell killing in experiment [1] (setting [9]) was -5.87%; in experiment [1] (setting [10]), -15.6%; in experiment [1] (setting [5]), 14.7%. Also, in [1] (tumour line A), the Potency was 10 µM (active).

Regarding `CNC(=O)c1cc(Oc2ccc(NC(=O)Nc3ccc(Cl)c(C(F)(F)F)c3)cc2)ccn1`, the Potency entry with JEG-3, with OV90, with PA-1, in the experiment on Tov-21-G and with Tov112D was “inactive” each time. Moreover, the Potency with astro was 11.2 µM (active). The activity change, negative = inhibition in experiment [2] (Viability) is -24%.

Take `C[C@@H](NCCCc1cccc(C(F)(F)F)c1)c1cccc2ccccc12`: the Potency entry in the experiment on JEG-3, in the experiment with Tov-21-G and in the experiment with Tov112D was “inactive” in each case. Besides, the Potency with astro was 22.4 µM (active). Also, the activity change, negative = inhibition was 14% in [2] (HiBiT) and -23.6% in [2] (Viability).

On to `COc1ccc2cc3[n+](cc2c1OC)CCc1cc2c(cc1-3)OCO2`, for which, in the experiment on OV90, the Potency is 5.62 µM (active). In addition, the Potency entry in the experiment on Tov-21-G was “inactive”. In addition, in [3], the max response was 6.2%. Besides, the outcome in experiment [4] was inactive.

As to `COC(=O)Nc1nc2ccc(C(=O)c3ccccc3)cc2[nH]1`, the Potency in the experiment with OV90 was 8.91 µM (active); in the experiment on PA-1, 1.41 µM (active); in the experiment with Tov112D, 1.58 µM (active); in experiment [1] (tumour line A), 0.158 µM (active). In addition, the activity, negative = cell killing in experiment [1] (setting [6]) is -22.4%. In experiment [2] (Viability), the activity change, negative = inhibition was -33.9%.
